Assay results: PubChem BioAssay (EPA / NIEHS)
Results filed as inconclusive are left out. A structure can be active in one record and inactive in another. Activity calls are given as the source filed them. How the source made its calls, unless noted: active means hit-call score of the fitted dose curve at least 0.9, where 1 is the maximum; inconclusive means response in the unintended direction; inactive means score below 0.9.

Columns and labels:
[1] = Tanguay_ZF_120hpf_BRAI_legacy: (Legacy) Oregon State University Tanguay Lab 120 Hour Post-fertilization zebrafish Assay for Brain Malformation (AID 2283641)
Procedure, shortened: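 Static exposure of staged wild-type embryos until 120 hpf, kept at 28C with light excluded and final DMSO of 0.64% (vol/vol). Presence or absence of brain malformation was noted under brightfield; mortality precluded scoring.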

[2] = Tanguay_ZF_120hpf_SOMI_legacy: (Legacy) Oregon State University Tanguay Lab 120 Hour Post-fertilization zebrafish Assay for Somite Malformation (AID 2283647)
Procedure, shortened: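 Somitogenesis defects are recorded as binary calls in whole larvae at 120 hpf after continuous static chemical exposure starting at 6 hpf in dechorionated 5D embryos. DMSO serves as negative control and baseline.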

[3] = Tanguay_ZF_120hpf_CFIN_legacy: (Legacy) Oregon State University Tanguay Lab 120 Hour Post-fertilization zebrafish Assay for Caudal Fin Malformation (AID 2283649)
Procedure, shortened: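 Single dechorionated 5D wild-type embryos are dosed at 6 hpf (final DMSO 0.64%) and held statically at 28C. Caudal fin malformation is recorded as present or absent at 120 hpf under brightfield, excluding dead embryos.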

[4] = Tanguay_ZF_120hpf_PIG_legacy: (Legacy) Oregon State University Tanguay Lab 120 Hour Post-fertilization zebrafish Assay for Pigmentation Malformation (AID 2283650)
Procedure, shortened: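 Pigment malformation recorded as a binary call at 120 hpf in zebrafish (Tropical 5D) exposed singly from 6 hpf after pronase dechorionation. Static, sealed, 28C exposure, 0.64% DMSO; mortality excludes scoring; positive-direction fit against DMSO.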

[5] = Tanguay_ZF_120hpf_CIRC_legacy: (Legacy) Oregon State University Tanguay Lab 120 Hour Post-fertilization zebrafish Assay for Circulatory Malformation (AID 2283651)
Procedure, shortened: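 Static exposure, 6–120 hpf, 28C, sealed and dark; one dechorionated 5D embryo/well; DMSO 0.64% v/v final. Binary circulation endpoint by brightfield; dead embryos not scored.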

[6] = Tanguay_ZF_120hpf_SWIM_legacy: (Legacy) Oregon State University Tanguay Lab 120 Hour Post-fertilization zebrafish Assay for Swim Bladder Malformation (AID 2283654);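 further: swim bladder malformation in each larva scored yes or no under brightfield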
Procedure, shortened: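 Scoring is binary for swim bladder defects at 120 hpf, by brightfield inspection of zebrafish larvae. Embryos were exposed singly from 6 hpf after pronase dechorionation, at 28C with 0.64% DMSO; mortality excluded scoring.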

[7] = Tanguay_ZF_120hpf_NC_legacy: (Legacy) Oregon State University Tanguay Lab 120 Hour Post-fertilization zebrafish Assay for Notochord and Tail Malformation (AID 2283656)
Procedure, shortened: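 Binary notochord-distortion calls, made by brightfield inspection, form the read-out; activity is fitted in the positive direction against DMSO. Exposure ran statically from 6 to 120 hpf at 28C with 0.64% DMSO.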

[8] = read-out: ABC Transporter (ABCB1), ABCB1 (gene 5243); assay: CLD_ABCB1_6hr: CellzDirect (CLD) Gene Expression Assay for ABC Transporter (ABCB1) at 6 hours (AID 2283659);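 further: hits raise ABCB1 transcript above the DMSO vehicle baseline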
Procedure, shortened: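 ABCB1 transcript measured by quantitative nuclease protection assay, chemiluminescent read-out, 6 h after dosing human hepatocyte cultures (0.2% DMSO vehicle, daily redosing). Activity fitted as increase over DMSO baseline; cytotoxicity flagged by phase-contrast morphology.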

[9] = read-out: Broad substrate specificity ATP-binding cassette transporter ABCG2 (Homo sapiens) (UniProt Q9UNQ0); assay: CLD_ABCG2_6hr: CellzDirect (CLD) Gene Expression Assay for ABC Transporter (ABCG2) at 6 hours (AID 2283660)
Procedure, shortened: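 ABCG2 mRNA induction measured by qNPA chemiluminescence in human primary hepatocyte cultures, 6 h post-dose. Chemicals tested at several concentrations against a 0.2% DMSO vehicle; positive-direction fit relative to DMSO.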

[10] = read-out: xenobiotic metabolism (CYP1A1), CYP1A1 (gene 1543); assay: CLD_CYP1A1_6hr: CellzDirect (CLD) Gene Expression Assay for xenobiotic metabolism (CYP1A1) at 6 hours (AID 2283661);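 on AC50: potency for transcript induction above DMSO vehicle baseline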
Procedure, shortened: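 Read-out 6 h post-dose: qNPA chemiluminescent quantitation of transcript induction against 0.2% DMSO. Cells were cultured primary human hepatocytes from two separate donor preparations; phase-contrast morphology annotated apparent cytotoxicity.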

[11] = Tanguay_ZF_120hpf_TR_legacy: (Legacy) Oregon State University Tanguay Lab 120 Hour Post-fertilization zebrafish Assay for Touch Response (AID 2283667)
Procedure, shortened: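 Binary touch-response endpoint in larvae at 120 hpf after static waterborne exposure from embryo stage (28°C, 0.64% DMSO vehicle, 5 uM trimethyltin chloride as positive control); embryos dead at 24 or 120 hpf excluded; fitted as gain versus DMSO.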

[12] = read-out: sulfotransferase (SULT2A), SULT2A1 (gene 6822); assay: CLD_SULT2A_6hr: CellzDirect (CLD) Gene Expression Assay for sulfotransferase (SULT2A) at 6 hours (AID 2283669);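 further: hits raise transcript level above the DMSO vehicle baseline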
Procedure, shortened: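 Measured 6 h after dosing, SULT2A1 mRNA in human hepatocyte lysates was quantified by S1 nuclease protection with chemiluminescent detection. Increases fitted against 0.2% DMSO vehicle baseline; phase-contrast cytotoxicity recorded yes/no.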

[13] = Tanguay_ZF_120hpf_PFIN_legacy: (Legacy) Oregon State University Tanguay Lab 120 Hour Post-fertilization zebrafish Assay for Pectoral Fin Malformation (AID 2283648);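 further: each larva judged yes or no for fin defect by brightfield with dead larvae skipped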
Procedure, shortened: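 Pectoral fin malformation was recorded as a binary endpoint at 120 hpf in wild-type Tropical 5D larvae, which had been dechorionated and exposed statically from 6 hpf at 28C in 0.64% DMSO. Dead embryos were excluded.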

[14] = Tanguay_ZF_120hpf_TRUN_legacy: (Legacy) Oregon State University Tanguay Lab 120 Hour Post-fertilization zebrafish Assay for Truncated Body (AID 2283655)
Procedure, shortened: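 Single dechorionated zebrafish embryos received test chemical from 6 hpf in 0.64% DMSO, kept at 28C. At 120 hpf, brightfield inspection noted any truncated body.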

[15] = read-out: solute carrier (SLC22A6), SLC22A6 (gene 9356); assay: LTEA_HepaRG_SLC22A6: Life Technologies and Expression Analysis (LTEA) Assay for solute carrier (SLC22A6) using HepaRG (AID 2283653; active means hit-call score of the fitted dose curve at least 0.9, where 1 is the maximum; inactive means score below 0.9); conditions: mRNA level, 48 h; actives raise or lower the signal
Procedure, shortened: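 Gene-expression endpoint in HepaRG hepatic cells: duplicate 8-point concentration-response, highest 100 uM, 48 h treatment in serum-free medium with 0.5% DMSO. SLC22A6 expression measured by qRT-PCR, normalised to ACTB/GAPDH/POLR2A.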

[16] = read-out: solute carrier (SLC10A1), SLC10A1 (gene 6554); assay: LTEA_HepaRG_SLC10A1: Life Technologies and Expression Analysis (LTEA) Assay for solute carrier (SLC10A1) using HepaRG (AID 2283657; active means hit-call score of the fitted dose curve at least 0.9, where 1 is the maximum; inactive means score below 0.9); conditions: mRNA level, 48 h; actives raise or lower the signal
Procedure, shortened: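 SLC10A1 transcript measured by TaqMan qRT-PCR, housekeeping-normalised, after 48 h chemical treatment of human HepaRG cells. Eight concentrations (half-log, max 100 uM, 0.5% DMSO vehicle) in duplicate; fitted bidirectionally against DMSO baseline.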

[17] = CCTE_Simmons_CellTiterGLO_HEK293T: Viability Assessment in CCTE's Assays for Thyroperoxidase (TPO) Inhibition, Simmons Lab (AID 2283665);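 on AC50: cells exposed to compound for 24 h before readout; actives reduce ATP signal below DMSO vehicle meaning cytotoxicity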
Procedure, shortened: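 Luminescent ATP readout (CellTiter-Glo, 20 min at room temperature) after 24 hr exposure of HEK293T cells to 5 nM–87.5 uM final compound; signal loss relative to DMSO vehicle indicated cytotoxicity; dichlone titrated as positive control.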

Sequence of Broad substrate specificity ATP-binding cassette transporter ABCG2 (Homo sapiens) (Q9UNQ0 whole entry, looked up): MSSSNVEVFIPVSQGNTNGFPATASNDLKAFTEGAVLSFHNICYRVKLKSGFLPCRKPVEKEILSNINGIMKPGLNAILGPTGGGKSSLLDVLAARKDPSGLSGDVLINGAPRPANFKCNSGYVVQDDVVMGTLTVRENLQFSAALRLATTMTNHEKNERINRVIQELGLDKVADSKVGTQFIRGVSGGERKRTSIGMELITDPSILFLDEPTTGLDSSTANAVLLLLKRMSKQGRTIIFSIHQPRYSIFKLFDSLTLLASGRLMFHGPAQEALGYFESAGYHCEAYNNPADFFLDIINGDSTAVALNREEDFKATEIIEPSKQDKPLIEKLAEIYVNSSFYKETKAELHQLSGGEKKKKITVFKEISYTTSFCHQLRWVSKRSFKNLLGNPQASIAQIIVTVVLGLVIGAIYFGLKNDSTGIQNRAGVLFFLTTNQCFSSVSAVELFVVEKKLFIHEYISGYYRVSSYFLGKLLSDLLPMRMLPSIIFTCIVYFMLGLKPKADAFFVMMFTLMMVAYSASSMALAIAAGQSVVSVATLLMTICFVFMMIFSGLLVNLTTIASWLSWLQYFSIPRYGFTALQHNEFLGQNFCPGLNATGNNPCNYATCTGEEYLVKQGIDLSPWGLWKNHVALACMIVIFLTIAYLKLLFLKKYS

Compound | outcome [1] | outcome [2] | outcome [3] | outcome [4] | outcome [5] | outcome [6] | outcome [7] | outcome [8] | outcome [9] | outcome [10] | outcome [11] | outcome [12] | outcome [13] | outcome [14] | outcome [15] | AC50 [16] | AC50 [10] | outcome [17] | AC50 [17]
CCNc1nc(N)nc(Cl)n1 | inactive | inactive | inactive | inactive | inactive | inactive | inactive | inactive | inactive | inactive | inactive | inactive |  |  |  |  |  |  | 
OB(O)O | inactive | inactive | inactive | inactive | inactive | inactive | inactive |  | inactive |  | inactive |  | inactive | inactive |  |  |  |  | 
S=C(S)NCCNC(=S)S.[Mn+2].[S-]C([S-])=NCCN=C([S-])[S-].[Zn+2] | inactive | inactive | inactive | inactive | inactive | inactive | inactive | inactive | inactive |  | inactive | inactive |  |  | inactive | 1.74 µM (active) | 1.45 µM (active) | inactive | 
CCCCC(CC)CN1C(=O)C2C3C=CC(C3)C2C1=O (stereo not drawn) | inactive | inactive | inactive | inactive |  | inactive | inactive | inactive | inactive |  | inactive | inactive |  | inactive |  |  | 6.62 µM (active) |  | 
CC(C)CCCCCCc1ccc(O)cc1 | inactive | inactive | inactive | inactive | inactive | inactive | inactive |  |  |  | inactive |  |  |  |  |  |  |  | 6.47 µM (active)
CCOC(=O)C(C)Oc1ccc(Oc2cnc3cc(Cl)ccc3n2)cc1 (stereo not drawn) | inactive | inactive | inactive | inactive | inactive | inactive | inactive |  | inactive |  | inactive |  |  |  |  |  |  |  | 
